Screens: PubChem, The Scripps Research Institute Molecular Screening Center
KLK7 zymogen act = proKLK7 zymogen activators, primary screen, biochemical, fluorescence intensity; Kallikrein-7 (Homo sapiens), P49862; purified proKLK7, EDANS-DABCYL substrate fluorescence; 100% is mature enzyme control, 0% vehicle; activation, % at 7 µM; hit rate 0.9% among 370,000;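 active = activation above the mean of all tested compounds plus 3 SD, computed per campaign excluding outliers beyond control limits, cut at about 13% in these data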
Target sequence (P49862 whole entry, looked up): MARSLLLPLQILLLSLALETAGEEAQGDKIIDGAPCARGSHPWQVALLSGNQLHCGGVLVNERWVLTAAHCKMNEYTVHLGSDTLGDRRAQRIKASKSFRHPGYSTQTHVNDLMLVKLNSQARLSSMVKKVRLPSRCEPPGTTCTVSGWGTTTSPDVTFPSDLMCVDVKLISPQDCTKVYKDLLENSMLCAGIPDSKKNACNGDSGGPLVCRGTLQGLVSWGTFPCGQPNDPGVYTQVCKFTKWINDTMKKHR
PLCb3 inh = human PLC-beta3 inhibitors, primary screen, biochemical, fluorescence; 1-phosphatidylinositol 4,5-bisphosphate phosphodiesterase beta-3 (Homo sapiens), Q01970; Purified PLC-beta3, fluorogenic substrate; inhibition, % at 12.2 µM; hit rate 0.18% among 370,000; in the data active = inhibition above about 11%
PLCg1 inh = PLC-gamma1 enzyme inhibitors, primary screen, biochemical, fluorescence, purified enzyme; hit rate 0.84% among 370,000; inhibition, % at 12.2 µM; 1-phosphatidylinositol 4,5-bisphosphate phosphodiesterase gamma-1 (Homo sapiens), P19174; fluorogenic substrate; AID 720700, 2013; in the data active = inhibition above about 9.5%
ADAM10 inh = human ADAM10 inhibitors, primary screen, biochemical, QFRET, HTS | hit rate 0.62% among 370,000 | inhibition, % at 7 µM | recombinant ADAM10, EDANS/DABCYL FRET peptide cleavage, 3 h;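 active = inhibition above a per-campaign cutoff equal to the mean of compounds falling between control-based bounds plus 3 SD, cut at about 20% in these data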
ADAM17 inh = ADAM17 inhibitors, primary screen, biochemical, QFRET; recombinant ADAM17, EDANS/DABCYL FRET peptide cleavage; Disintegrin and metalloproteinase domain-containing protein 17 (Homo sapiens), P78536; inhibition, % at 6.95 µM; hit rate 0.83% among 370,000;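 active = inhibition above the mean of compounds lying between control limits plus 3 SD, set per campaign, cut at about 8.5% in these data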
proKLK7 act conf = proKLK7 zymogen activators, confirmation, biochemical, fluorescence intensity, triplicate; activation, % at 7 µM; purified proKLK7, EDANS-DABCYL substrate fluorescence; scaled: vehicle 0, mature enzyme 100; AID 686949, 2013; shares compounds with KLK7 zymogen act; hit rate 68% among 3,200;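 active = activation, as change over the incubation, above the mean of all tested compounds plus 3 SD, cut at about 13% in these data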
EDANS interfere = EDANS-DABCYL substrate optical interference, artefact control for kallikrein-7 zymogen activator project, biochemical, fluorescence intensity, high throughput | activation, % at 7 µM | shares compounds with KLK7 zymogen act | hit rate 80% among 3,200 | no enzyme, 4 h; solvent 0%, active enzyme control 100%;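 active = activation above the all-compound mean plus 3 SD, ignoring values outside control-based bounds, cut at about 4.8% in these data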;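 note: value is the 4 h activation minus the activation read at time zero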
K7 EDANS ctr = optically interferes with EDANS-DABCYL fluorescence, kallikrein-7 activator counter-screen | shares compounds with KLK7 zymogen act | hit rate 20% among 250 | AID 720493 | EC50, µM | EDANS-DABCYL peptide fluorescence interference, no enzyme;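 active = compounds that raise the fluorescence signal in this interference counterscreen, with EC50 at or below 10 µM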;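 note: intact quenched peptide substrate alone read at 355 nm excitation and 520 nm emission; signal is fluorescence gain from T0 to T4 after four hours at room temperature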
Each line names hits and unclear results; the compound was inactive in the other large screens (follow-up assays come after a bar, where shown). Most compounds without a hit are left out; they make up all but 2.9% or so of the library.

C=CCn1cccc(C(=O)Nc2ccc(Cl)cc2)c1=O	none
CS(=O)(=O)N1CCN(C(=O)c2cc(-c3cccs3)nc3ccccc23)CC1	KLK7 zymogen act 13 | proKLK7 act conf 16 | EDANS interfere 23
O=C1CCN(S(=O)(=O)c2ccccc2)CCN1CCOCc1ccc(C(F)(F)F)cc1	none
COc1ccc(C(=O)OCC(=O)NC(=O)NC2CCCC2)cc1OC	none
CCc1cc(=O)oc2cc(C)cc(OCC(C)=O)c12	KLK7 zymogen act 13 | proKLK7 act conf inactive | EDANS interfere 17
COCCn1nnnc1C(c1ccc(OC)cc1OC)N1CCN(c2ccccc2)CC1 (stereo not drawn)	none
O=C(O)C1Nc2c(Cl)cc(Cl)c(Cl)c2C2C=CCC12 (stereo not drawn)	none
Cc1nn(C)cc1S(=O)(=O)N1CCN(c2cccc(Cl)c2)CC1	none
CCCCCCCCCCCCCCCC[n+]1ccc(C(N)=O)cc1	none
C=CCNC(=S)NNC(=O)c1cccn(Cc2cccc(Cl)c2)c1=O	KLK7 zymogen act 27 | proKLK7 act conf 42 | EDANS interfere 44
OCC(O)CN1CCCC1 (stereo not drawn)	none
COc1ccc(N2CC(C)Cn3c2nc2c3c(=O)n(CCN3CCOCC3)c(=O)n2C)cc1 (stereo not drawn)	none
Nc1nc2ncccc2cc1C(=O)NC1CC1	KLK7 zymogen act 25 | proKLK7 act conf 28 | EDANS interfere 27
Cc1cccc(CN2CCN([C@@H]3CS(=O)(=O)N[C@H]3COCc3ccccc3)CC2)c1	none
CCOC(=O)c1cc2c(=O)n3ccccc3nc2n(CC2CCCO2)c1=NC(C)=O (stereo not drawn)	KLK7 zymogen act 80.2 | proKLK7 act conf 64.1 | EDANS interfere 67.5
COC(=O)c1cc(=O)nc2sc3cc(OC)ccc3n12	KLK7 zymogen act 29 | proKLK7 act conf 22 | EDANS interfere 24
COc1cc2c(cc1OC)CN(CC(=O)NC(=O)NCc1ccco1)CC2	KLK7 zymogen act 48 | proKLK7 act conf 14 | EDANS interfere 14
Cc1onc(-c2c(F)cccc2Cl)c1C(=O)N1CCCCC1	none
COc1ccc(NC(=O)c2cc(=O)[nH]c3ccccc23)cc1	none
Cc1ccc(C2Nc3ccccc3C(=O)N2Cc2ccco2)cc1 (stereo not drawn)	KLK7 zymogen act 13 | proKLK7 act conf inactive | EDANS interfere inactive
COC(=O)[C@@]12CCCCC3=C1N(CCC3)C(=O)[C@H]2CC(=O)N1CCSCC1	none
O=C(NCCSc1ncc(-c2ccc(F)cc2)[nH]1)c1ccc2c(c1)OCO2	none
CCC(Cc1ccccc1)NC(=O)c1cc(S(=O)(=O)N2CCCCC2)c[nH]1 (stereo not drawn)	none
COC(=O)c1cc(Cl)ccc1NCC(N)c1ccccc1 (stereo not drawn)	KLK7 zymogen act 18 | proKLK7 act conf inactive | EDANS interfere inactive
N#Cc1c2ccc([N+](=O)[O-])cc2[n+]([O-])n1-c1ccccc1	none
CC(C)(C)OC(=O)[C@H](Cc1ccccc1)NC(=O)c1nc[nH]c1C(=O)N1CCN(C(=O)OC(C)(C)C)CC1	none
CCN1CCN(Cc2c(O)ccc3c(=O)c(-c4ccccc4OC)coc23)CC1	KLK7 zymogen act 50 | proKLK7 act conf 73 | EDANS interfere 78
CCCc1nc2ccc(C)cn2c1Cc1cccc(Cl)c1	none
CNC(=O)C(C)N1c2cccc3cccc(c23)S1(=O)=O (stereo not drawn)	KLK7 zymogen act 15 | proKLK7 act conf inactive | EDANS interfere 13
N#Cc1cc2cc3c(cc2nc1N1CCOCC1)OCO3	KLK7 zymogen act 18 | proKLK7 act conf 114 | EDANS interfere 123
CCOC(=O)CC[C@@]1(C(=O)OCC)C[C@@H](CC(=O)N2CCSCC2)C(=O)N2CCCC=C21	none
COc1ccc(-c2cc3ccc(O)cc3oc2=O)cc1	KLK7 zymogen act 53.0 | proKLK7 act conf 75.3 | EDANS interfere 74.1
CN1C=CC2=C(C#N)C(N)C(C#N)(C#N)C(c3ccccc3)C2C1 (stereo not drawn)	KLK7 zymogen act 25.4 | proKLK7 act conf 33.1 | EDANS interfere 35.2
CC1(C)CC(=O)c2cc(OCC(=O)N3CCOCC3)ccc2O1	KLK7 zymogen act 44 | proKLK7 act conf 71 | EDANS interfere 81
CCCCOCCCNC(=O)C[C@H]1C[C@@]2(C(=O)OC)C(=C[C@H](C3CCCC3)O[C@@H]2C)N(CCc2ccc(OC)c(OC)c2)C1=O	none
C=CCN1C(=O)[C@H](CC(=O)NCc2ccc(C)o2)[C@@]2(C(=O)OCC)CCCC=C12	none
CC(=O)Oc1ccc2ccc(=O)oc2c1	KLK7 zymogen act 357.0 | proKLK7 act conf 602.4 | EDANS interfere 608.8
COc1ccc(NC(=O)CCNC(=O)C2CCN(S(=O)(=O)c3ccccc3)CC2)cc1OC	none
Cc1cc2nc(-c3ccc[nH]c3=O)n(Cc3ccc(F)cc3)c2cc1C	KLK7 zymogen act 22 | proKLK7 act conf inactive | EDANS interfere inactive
O=C(Nc1nnc(COc2ccccc2F)s1)Nc1ccccc1F	none
Cc1cc(C(=O)COc2ccc3ccc(=O)oc3c2)c(C)n1C	KLK7 zymogen act 137.8 | proKLK7 act conf 79.0 | EDANS interfere 84.9
Cc1ccc(C2N(C)c3ccccc3-c3nc4ccccc4n32)o1 (stereo not drawn)	none
COCCN(CCOC)C(=O)Nc1ccc(Cl)cc1	none
CCCCc1c(O)nc2sc3cc(OC)ccc3n2c1=O	none
CCC(C)(C)n1nnnc1CN(Cc1cc2cc(OC)c(OC)cc2[nH]c1=O)C1CCCC1	KLK7 zymogen act 16 | proKLK7 act conf inactive | EDANS interfere inactive
O=C(c1cccn2c(=O)c3cc(Cl)ccc3nc12)N1CCOCC1	KLK7 zymogen act 52 | proKLK7 act conf 65 | EDANS interfere 73
COc1cc2cc(C(c3nnnn3C(C)(C)C)N3CCc4ccccc4C3)c(=O)[nH]c2cc1OC (stereo not drawn)	KLK7 zymogen act 25 | proKLK7 act conf inactive | EDANS interfere inactive
O=C(COc1cccc2ccccc12)Nc1ccc(Cl)cc1C(=O)O	none
O=C(CC(O)(c1ccccc1)c1ccccc1)Nc1ccccn1	none
C/C(=N\NC(=O)c1ccccc1)c1ccc(NC(=O)c2cccs2)cc1	none
